According to PubChem BioAssay (Tox21):
Records with an inconclusive call do not appear. A number with no mark means an inactive call. Activity calls are given as the source filed them. Calls follow the shape of the full dose curve.

Assay: qHTS assay to identify small molecule agonists of the NFkB signaling pathway - cell viability counter screen (AID 1159515); also: nearly all actives have a fitted effect of over 55% in size
Conditions: NFkB-bla ME-180 viability, CellTiter-Glo luminescence, 5 h; series mostly up to 61 µM
Source text: National Center for Advancing Translational Sciences [NCATS]
NIH Chemical Genomics Center [NCGC]
U.S. Environmental Protection Agency [EPA]
National Institutes of Environmental Health Sciences [NIEHS]
National Toxicology Program [NTP]
U.S. Food and Drug Administration [FDA]
Transcription factors and their stimulated target gene expression play pivotal roles across many cellular processes including responses to environmental stimuli. Proper regulation of associated pathways is critical to maintain cell health and function. Constitutive activation of transcription factor pathways has been implicated in tumors as it may block cellular functions such as apoptosis and lead to invasion and metastasis. One important transcription factor that stimulates gene expression in response to cytokines, UV radiation, and other stimuli is nuclear factor-kappa B (NFkB). To measure activation of the NFkB pathway, the CellSensor NFkB-bla ME-180 cell line (Life Technologies, Carlsbad, CA) that stably expresses beta-lactamase reporter gene under the regulation of a NF-kB response element was used. This assay allows measurement of the NFkB pathway activity induced by compounds in a ME-180 cell line. This system quantitates NF-kB activity using a FRET-based assay system where beta-lactamase expression disrupts FRET, allowing for fluorescent measurement of activity. This cell line has been used to screen the Tox21 10K compound library and to identify compounds that induce the NFkB pathway activity. The cytotoxicity of the Tox21 compound library against the NFkB-bla ME-180 cell line was tested in parallel by measuring cell viability using the CellTiter-Glo assay in the same wells.
Tox21 Assay Protocol Summary:
NFkB-bla ME-180 cells were dispensed at 2,000 cells/6 uL of assay medium per well into black wall/clear-bottom 1536-well plates using a Multidrop Combi (ThermoFisher Scientific, Waltham, MA) dispenser. After the assay plates were incubated at 37 C and 5% CO2 for an overnight, 23 nL of compounds dissolved in DMSO, positive controls or DMSO only was transferred to the assay plate by a Pintool station (Kalypsys, San Diego, CA). The assay plates were incubated at 37 C and 5% CO2 for 5 hr. One uL of LiveBLAzer B/G FRET substrate (Life Technologies) was added using a Flying Reagent Dispenser (Aurora Discovery, San Diego, CA) and the plates were incubated at room temperature for 1.5 hr. Fluorescence intensity (405 nm excitation, 460 nm and 530 nm emissions) was measured using an Envision plate reader (PerkinElmer, Shelton, CT). For cytotoxicity, 3 ul/well of CellTiter-Glo reagent was added into the assay plates using an FRD. After 30 min incubation at room temperature, the luminescence intensity was measured using a ViewLux plate reader (PerkinElmer).
% is scaled to controls: 0 for no effect and ±100 for the full control effect.

SMILES	outcome	activity, negative = cytotoxic
CC(CC(=O)O)CC(C)(C)C (stereo not given)	inactive	–
OC[C@@H](O)[C@H](O)[C@@H](O)[C@@H](O)CO	inactive	–
O=C(COCCOCCOCC(=O)Nc1c(I)cc(I)c(C(=O)O)c1I)Nc1c(I)cc(I)c(C(=O)O)c1I	inactive	–
CCCCOC(=O)C(C)OC(=O)CCC (stereo not given)	inactive	–
CC(C)COC(=O)CCCCC(=O)OCC(C)C	inactive	–
C1=CCC(c2ccccc2)CC1 (stereo not given)	inactive	–
CCCCCCCCOC(C)=O	inactive	–
CC(C)CCO	inactive	–
F[Si-2](F)(F)(F)(F)F	inactive	–
CCCCCCCCCCCCCC(=O)OC	inactive	–
Cc1ccccc1OCC1CO1 (stereo not given)	inactive	–
CCS(=O)(=O)CCn1c([N+](=O)[O-])cnc1C	inactive	–
Oc1ccccc1Cc1ccccc1O	inactive	–
C[CH2][Ge]([Cl])([CH2]C)[CH2]C	inactive	–
CCC(O)C(C)(C)C (stereo not given)	inactive	–
CC(C)COC(=O)/C=C/c1ccccc1	inactive	–
CC(=O)OC(C(=O)c1ccccc1)c1ccccc1 (stereo not given)	inactive	–
OC(CCN1CCCCC1)(c1ccccc1)c1ccccc1	inactive	–
Nc1cc(Cl)cc(S(=O)(=O)O)c1O	inactive	–
C[C@@H]1C[C@H]2[C@@H]3C[C@H](F)C4=CC(=O)C=C[C@]4(C)[C@@]3(F)[C@@H](O)C[C@]2(C)[C@@]1(O)C(=O)CO	inactive	–

SMILES	outcome	activity, negative = cytotoxic
Cc1ccc2c(c1)c1c3n2CCNC3CCC1 (stereo not given)	inactive	–
COc1cc([N+](=O)[O-])ccc1N	inactive	–
O=C(O)c1ccc(OCCN2CCCCC2)cc1	inactive	–
O=c1[nH]c(=O)c2[nH]c(=O)[nH]c2[nH]1	–	1.31% [at 6.95 µM]
CNC(=O)C(c1ccccc1)c1ccccc1	inactive	–
CCCCCC1Nc2cc(C(F)(F)F)c(S(N)(=O)=O)cc2S(=O)(=O)N1 (stereo not given)	inactive	–
Cc1cc(C)cc([N+](=O)[O-])c1	inactive	–
CCC1Nc2cc(Cl)c(S(N)(=O)=O)cc2S(=O)(=O)N1 (stereo not given)	inactive	–
COCCOCCOCCOC	inactive	–
Cc1ccc(S(=O)(=O)NC(=O)NC2CCCCCCC2)cc1	inactive	–
CCCCC(C)C(=O)O (stereo not given)	inactive	–
N#CCCOCCOCCC#N	inactive	–
O=C(Nc1cccc(C2=NCCN2)c1)Nc1cccc(C2=NCCN2)c1	inactive	–
CC(=O)c1ccc2c(c1)CCCC2	inactive	–
CCOc1ccc(NC(=O)OC(C)C)cc1OCC	inactive	–
CCC1COC(=O)O1 (stereo not given)	inactive	–
CC1=NN(c2ccc(S(=O)(=O)O)cc2)C(=O)C1N=Nc1ccccc1 (stereo not given)	inactive	–
C=CCOCC(CO)(COCC=C)COCC=C	inactive	–
CO[Si](CCCCl)(OC)OC	inactive	–
O=C(Oc1ccccc1C(=O)O)c1ccccc1O	inactive	–
